Source: PubChem
A selection: hits, their analogues and other compounds. The true share with any hit is near 6.7%.
PINK1 modulator = A Quantitative High throughput Screen to Identify Chemical Modulators of PINK1 Expression; PINK1 immunofluorescence, high-content cytometry, 24 h; Potency, µM (top dose mostly 76.6 µM), most hits filed as activators; actives 0.2% (n = 410,000); active means well fitted activation curve with a large enough effect; inconclusive means small, poorly fitted or top-dose-only effect; cell line not stated here; further: nearly all actives have a fitted effect of over 65% in size
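Decision-based qHTS: stable cells, 24 h exposure to five compound concentrations, CCCP as control. Fixed cells stained for PINK1 plus nuclear, mitochondrial and cell markers, cytometer read.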
KB-V1 cytotox = qHTS assay for MDR1-selective chemotherapeutics: Primary screen using the drug-selected MDR subline cells KB-V1; KB-V1 MDR cells viability, CellTiter-Glo, 72 h; Potency, µM (top dose mostly 46.1 µM), hits mostly cytotoxic; actives 3.4% (n = 400,000); further: nearly all actives have a fitted effect of over 60% in size
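Cytotoxicity via CellTiter-Glo luminescence after 72 h compound exposure at 37 degrees C. Cells: drug-selected KB-V1 line, DMEM phenol-red free plus 10% FBS. Compounds tested at multiple concentrations; normalized data fitted to concentration-effect curves.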
MCF10A rerep = A quantitative high throughput screen for small molecules that induce DNA re-replication in MCF 10a normal breast cells; MCF 10A DNA re-replication, Hoechst nuclear intensity, 48 h; Potency, µM (titrated, usually from 46.1 µM), hits mostly activators; actives 2.9% (n = 350,000); AID 624296, 2012; further: nearly all actives have a fitted effect of over 50% in size
KB-3-1 cytotox = qHTS assay for MDR1-selective chemotherapeutics: Primary screen using the parental adenocarcinoma cell KB-3-1. AID 1347075, 2019. actives 1.4% (n = 400,000). KB-3-1 viability, CellTiter-Glo ATP luminescence, 72 h. Potency, µM (series often up to 46.1 µM), most hits filed as cytotoxic; further: nearly all actives have a fitted effect of over 60% in size
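KB-3-1 parental drug-naive adenocarcinoma cells in DMEM/10% FBS, incubated 72 h at 37 C with pin-transferred compounds across a concentration series. Viability by CellTiter-Glo luminescence; concentration-response curves fitted after normalization.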
SW480 rerep = A quantitative high throughput screen for small molecules that induce DNA re-replication in SW480 colon adenocarcinoma cells | SW480 DNA re-replication, Hoechst DNA content imaging, 48 h | Potency, µM (top dose mostly 46.1 µM), hits mostly activators | actives 1.8% (n = 340,000) | AID 624297, 2012; further: nearly all actives have a fitted effect of over 55% in size
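Quantitative HTS format with DMSO vehicle controls; 48 hr drug incubation at 37 C, then 40 min Hoechst staining and scanning imager measurement at 405 nm excitation.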
Large screens that a line does not name were inactive. Unless noted, the call rests on the fitted dose curve; in most records, active means well fitted curve in the direction sought with a large enough effect; inconclusive means small, poorly fitted or top-dose-only effect, or another doubt; inactive means no such curve, though single readings can be large; an effect the other way counts as inactive or inconclusive.

Cc1ccc(-c2csc3ncnc(N4CCN(C(=O)c5ccco5)CC4)c23)cc1	KB-V1 cytotox 21µM
O=C(CCc1nc(-c2ccc(Cl)cc2)no1)NC1CCCC1	none
COc1cc(/C=C(\C#N)c2ccccn2)ccc1OCC(=O)Nc1cccc(C(F)(F)F)c1	MCF10A rerep inconclusive
COc1cccc(/C=N/NC(=O)c2ccc(N3CCCC3=O)cc2)c1	KB-V1 cytotox inconclusive, MCF10A rerep 13µM, KB-3-1 cytotox 16µM, SW480 rerep 1.8µM
CCCC(=O)Nc1cccc(NC(=O)c2ccc(C)c([N+](=O)[O-])c2)c1	none
Cc1ccc(OCC(=O)NC(=S)Nc2cccc(NC(=O)c3ccccc3)c2)cc1	PINK1 modulator inconclusive, MCF10A rerep 15µM
Cc1cccc2cc(CN(CCN(C)C)C(=S)Nc3ccccc3)c(=O)[nH]c12	KB-V1 cytotox 23µM, SW480 rerep inconclusive
N=c1c(C(=O)NCC2CCCO2)cc2c(=O)n3ccccc3nc2n1Cc1ccco1 (configuration not stated)	MCF10A rerep inconclusive, SW480 rerep 21µM
CCN(CC)c1nc2ccccc2nc1C(C#N)C(=O)NCCc1ccccc1 (configuration not stated)	MCF10A rerep 18.4µM, SW480 rerep inconclusive
CCSc1nnc([C@H](Cc2ccccc2)NC(=O)OC(C)(C)C)o1	KB-V1 cytotox 16.4µM
COc1ccc(-c2nc(SCC(=O)NC3CCCCC3)n[nH]2)cc1	KB-V1 cytotox inconclusive, MCF10A rerep inconclusive, KB-3-1 cytotox inconclusive, SW480 rerep 16.4µM
COc1ccc(C(=O)Nc2ccc(S(=O)(=O)NC(C)(C)C)cc2)cc1[N+](=O)[O-]	KB-V1 cytotox inconclusive, MCF10A rerep 0.13µM
Cc1ccc(OCC(=O)N/N=C/c2cccnc2)cc1	none
O=C(N/N=C/c1cc(Br)cc(Br)c1O)c1cccc(S(=O)(=O)N2CCOCC2)c1	KB-3-1 cytotox inconclusive, SW480 rerep 0.65µM
O=S1(=O)CCOC[C@H](Cc2ccccc2)N1Cc1ccc(Cl)cc1	MCF10A rerep inconclusive
CN1/C(=C\C=C2/C(=O)Oc3ccccc3C2=O)C(C)(C)c2ccccc21	PINK1 modulator 13µM, MCF10A rerep inconclusive
O=C(NC(=S)NC1CCCCC1)c1ccc(F)cc1	none
O=C(Cc1cccs1)NC(c1ccccc1)c1ccccc1	none
CN(C(=O)c1ccccc1)C(=O)c1ccccc1	none (no result: MCF10A rerep, SW480 rerep)
NCc1csc(Nc2ccc(C(=O)c3ccccc3)cc2)n1	KB-V1 cytotox inconclusive, KB-3-1 cytotox 5.8µM (no result: MCF10A rerep, SW480 rerep)
CCOc1ccc(C)cc1S(=O)(=O)n1cnc2ccccc21	KB-V1 cytotox inconclusive, MCF10A rerep 23µM, KB-3-1 cytotox 13µM, SW480 rerep inconclusive
O=C(CSc1n[nH]c(-c2cccs2)n1)NCCc1ccccc1	none
COc1ccc(N(CC(=O)N2CCC(C(N)=O)CC2)S(=O)(=O)c2ccccc2)cc1	none
Cc1ccc2cccc(NC(=O)c3ccc(-c4ccc(Cl)cc4Cl)o3)c2n1	none (no result: MCF10A rerep, SW480 rerep)
